Laboratory results as given in article PMC11574364.

Columns and labels:
Assay in all cases: protein domain microarray probed with biotinylated miRNA; Domain array: 20 mM Tris-HCl pH 7.4, 200 mM KCl, 0.2 mM EDTA, 0.05% NP40, 2 ug/ul heparin, overnight 4 C. ORF array: PBS pH 7.0 with RNase inhibitor, 100 ng RNA; high values mean tight binding
Conditions in all cases: ssRNA
SF3B4 = SF3B4 (Homo sapiens, UniProt Q15427)
SFRS15 = biological target: T1, SFRS15 (Homo sapiens, UniProt O95104)
T1 sequence: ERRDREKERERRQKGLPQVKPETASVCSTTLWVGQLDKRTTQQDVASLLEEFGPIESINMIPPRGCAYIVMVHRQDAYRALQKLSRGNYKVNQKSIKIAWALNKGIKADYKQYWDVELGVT

RBMY1D / RBMY1E = RBMY1D / RBMY1E (Homo sapiens, UniProt P0DJD3)
Sequence of RBMY1D / RBMY1E (P0DJD3 1-110): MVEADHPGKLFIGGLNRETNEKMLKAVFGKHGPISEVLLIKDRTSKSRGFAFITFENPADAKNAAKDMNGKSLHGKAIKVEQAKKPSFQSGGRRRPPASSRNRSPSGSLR

SF2 = SF2 (Homo sapiens, UniProt Q07955)
Sequence of SF2 (Q07955 1-220): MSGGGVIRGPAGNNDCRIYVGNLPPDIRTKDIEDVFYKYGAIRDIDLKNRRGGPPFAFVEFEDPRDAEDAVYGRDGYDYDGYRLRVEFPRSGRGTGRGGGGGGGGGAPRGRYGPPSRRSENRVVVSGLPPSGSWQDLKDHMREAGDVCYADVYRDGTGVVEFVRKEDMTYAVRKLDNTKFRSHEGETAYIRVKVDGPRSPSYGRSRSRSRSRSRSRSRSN

PTBP2 = PTBP2 (Homo sapiens, UniProt Q9UKA9)
Sequence of PTBP2 (Q9UKA9 40-531): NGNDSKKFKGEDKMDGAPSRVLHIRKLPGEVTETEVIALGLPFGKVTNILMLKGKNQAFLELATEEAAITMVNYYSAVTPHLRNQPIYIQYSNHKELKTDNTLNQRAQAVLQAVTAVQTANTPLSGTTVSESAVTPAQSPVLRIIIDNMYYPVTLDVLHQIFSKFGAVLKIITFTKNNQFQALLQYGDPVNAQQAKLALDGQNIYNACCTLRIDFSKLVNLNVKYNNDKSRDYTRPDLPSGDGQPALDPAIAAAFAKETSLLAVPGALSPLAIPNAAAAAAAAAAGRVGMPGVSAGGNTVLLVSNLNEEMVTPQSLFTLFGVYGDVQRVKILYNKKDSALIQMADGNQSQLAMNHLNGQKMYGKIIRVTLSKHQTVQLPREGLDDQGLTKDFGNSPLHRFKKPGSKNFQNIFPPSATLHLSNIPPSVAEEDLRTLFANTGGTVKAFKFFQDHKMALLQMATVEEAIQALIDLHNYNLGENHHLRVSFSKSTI

SR140 = SR140 (Homo sapiens, UniProt O15042)
Sequence of SR140 (O15042 250-375): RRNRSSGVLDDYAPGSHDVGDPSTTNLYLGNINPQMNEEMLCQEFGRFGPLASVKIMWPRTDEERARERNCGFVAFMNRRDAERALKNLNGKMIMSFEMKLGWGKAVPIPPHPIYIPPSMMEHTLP

RBM22 = biological target: T2, RBM22 (Homo sapiens, UniProt Q9NW64)
T2 sequence: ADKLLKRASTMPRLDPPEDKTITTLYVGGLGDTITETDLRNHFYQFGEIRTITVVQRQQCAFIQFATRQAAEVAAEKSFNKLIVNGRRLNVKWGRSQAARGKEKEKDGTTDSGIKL

RBPMS2 = RBPMS2 (Homo sapiens, UniProt Q6ZRY4)
Sequence of RBPMS2 (Q6ZRY4 10-130): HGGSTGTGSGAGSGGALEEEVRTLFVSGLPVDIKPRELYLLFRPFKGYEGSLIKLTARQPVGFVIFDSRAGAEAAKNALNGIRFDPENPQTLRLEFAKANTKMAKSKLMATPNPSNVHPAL

SFRS3 = biological target: T3, SFRS3 (Homo sapiens, UniProt P84103)
T3 sequence: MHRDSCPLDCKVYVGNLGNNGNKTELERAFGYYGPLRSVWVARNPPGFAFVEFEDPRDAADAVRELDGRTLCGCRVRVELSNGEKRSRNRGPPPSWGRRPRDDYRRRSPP

TRSPAP1 = biological target: T4, TRSPAP1 (Homo sapiens, UniProt Q9NX07)
T4 sequence: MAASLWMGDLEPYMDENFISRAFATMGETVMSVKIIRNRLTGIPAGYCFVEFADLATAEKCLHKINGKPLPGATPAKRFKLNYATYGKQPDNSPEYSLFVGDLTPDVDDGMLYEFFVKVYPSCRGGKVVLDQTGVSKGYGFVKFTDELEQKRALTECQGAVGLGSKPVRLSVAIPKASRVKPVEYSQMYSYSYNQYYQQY

RBM8A = RBM8A (Homo sapiens, UniProt Q9Y5S9)
PGC-1 alpha = biological target: T5, PGC-1 alpha (Homo sapiens, UniProt Q9UBK2)
T5 sequence: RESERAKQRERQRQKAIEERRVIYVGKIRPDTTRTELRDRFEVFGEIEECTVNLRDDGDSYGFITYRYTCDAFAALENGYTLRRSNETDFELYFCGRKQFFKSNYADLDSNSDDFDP

NOVA1(3) = biological target: T6, NOVA1(3) (Homo sapiens, UniProt P51513)
T6 sequence: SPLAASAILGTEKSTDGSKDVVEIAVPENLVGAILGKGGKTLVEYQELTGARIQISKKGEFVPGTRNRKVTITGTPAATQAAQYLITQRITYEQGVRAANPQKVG

SFRS2 = biological target: T7, SFRS2 (Homo sapiens, UniProt Q01130)
T7 sequence: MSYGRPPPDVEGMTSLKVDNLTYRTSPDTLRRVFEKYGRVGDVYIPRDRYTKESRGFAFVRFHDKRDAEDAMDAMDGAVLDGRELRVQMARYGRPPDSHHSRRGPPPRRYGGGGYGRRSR

STRBP(2) = biological target: T8, STRBP(2) (Homo sapiens, UniProt Q96SI9)
T8 sequence: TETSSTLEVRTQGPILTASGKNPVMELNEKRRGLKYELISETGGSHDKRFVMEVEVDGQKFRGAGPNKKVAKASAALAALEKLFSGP

KHDRBS3 = biological target: T9, KHDRBS3 (Homo sapiens, UniProt O75525)
T9 sequence: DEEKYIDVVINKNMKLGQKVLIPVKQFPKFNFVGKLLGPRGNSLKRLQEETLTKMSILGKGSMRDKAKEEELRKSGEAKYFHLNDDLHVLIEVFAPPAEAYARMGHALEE

PGC-1 beta = biological target: T10, PGC-1 beta (Homo sapiens, UniProt Q86YN6)
T10 sequence: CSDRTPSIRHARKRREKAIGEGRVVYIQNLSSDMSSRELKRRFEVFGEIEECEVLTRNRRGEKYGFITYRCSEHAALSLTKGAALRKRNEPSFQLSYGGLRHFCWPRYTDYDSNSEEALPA

hnRNP E2(3) = hnRNP E2(3) (Homo sapiens, UniProt Q15366)
Sequence of hnRNP E2(3) (Q15366 269-365): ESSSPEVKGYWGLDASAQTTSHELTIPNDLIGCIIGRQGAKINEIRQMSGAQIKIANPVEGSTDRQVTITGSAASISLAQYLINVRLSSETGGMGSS

RBM12(1-2) = biological target: T11, RBM12(1-2) (Homo sapiens, UniProt Q9NTZ6)
T11 sequence: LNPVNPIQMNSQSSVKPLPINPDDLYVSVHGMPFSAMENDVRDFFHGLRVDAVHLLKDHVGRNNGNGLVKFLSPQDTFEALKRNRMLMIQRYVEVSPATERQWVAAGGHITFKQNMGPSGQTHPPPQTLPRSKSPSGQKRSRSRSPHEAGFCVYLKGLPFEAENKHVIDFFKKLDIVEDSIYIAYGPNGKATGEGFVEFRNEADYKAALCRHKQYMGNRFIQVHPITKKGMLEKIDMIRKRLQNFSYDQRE

RBMY1F = RBMY1F (Homo sapiens, UniProt Q15415)
Sequence of RBMY1F (Q15415 1-110): as the sequence (P0DJD3 1-110) above, with K71T counted along it

Sequence of SF3B4 (Q15427 1-200): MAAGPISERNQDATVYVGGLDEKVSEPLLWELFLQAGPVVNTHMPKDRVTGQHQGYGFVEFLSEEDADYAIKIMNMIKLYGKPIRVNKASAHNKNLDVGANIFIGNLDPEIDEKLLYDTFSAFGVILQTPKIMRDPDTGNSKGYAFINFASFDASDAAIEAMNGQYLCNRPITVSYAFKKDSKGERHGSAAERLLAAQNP

Sequence	binding signal (SF3B4) [fluorescence intensity]	binding signal (SFRS15) [fluorescence intensity]	binding signal (RBMY1D / RBMY1E) [fluorescence intensity]	binding signal (SF2) [fluorescence intensity]	binding signal (PTBP2) [fluorescence intensity]	binding signal (SR140) [fluorescence intensity]	binding signal (RBM22) [fluorescence intensity]	binding signal (RBPMS2) [fluorescence intensity]	binding signal (SFRS3) [fluorescence intensity]	binding signal (TRSPAP1) [fluorescence intensity]	binding signal (RBM8A) [fluorescence intensity]	binding signal (PGC-1 alpha) [fluorescence intensity]	binding signal (NOVA1(3)) [fluorescence intensity]	binding signal (SFRS2) [fluorescence intensity]	binding signal (STRBP(2)) [fluorescence intensity]	binding signal (KHDRBS3) [fluorescence intensity]	binding signal (PGC-1 beta) [fluorescence intensity]	binding signal (hnRNP E2(3)) [fluorescence intensity]	binding signal (RBM12(1-2)) [fluorescence intensity]	binding signal (RBMY1F) [fluorescence intensity]
UGAGGUAGUAGGUUGUGUGGUU	1290 ± 27	289 ± 27.3	1420 ± 19.5	895.8 ± 6.29	166 ± 17.3	149 ± 8.63	126 ± 31.8	515 ± 10.3	276 ± 12.7	332 ± 22.4	492 ± 15.8	72.3 ± 6.39	202.3 ± 0.523	1219 ± 7.53	83.8 ± 5.54	28.2 ± 0.368	385 ± 12.8	20.3 ± 0.735	1210 ± 36.7	1478 ± 10.7
UGAGGUAGUAGGUUGUAUAGUU	346 ± 11.8	46.2 ± 1.86	892 ± 33.6	70.4 ± 4.98	49.5 ± 9.89	32 ± 0.467	25.7 ± 2.21	118 ± 2.62	37.7 ± 9.2	79.2 ± 10.3	23.6 ± 8.27	–	39 ± 1.15	464 ± 35	–	21.1 ± 1.79	45.6 ± 6.99	23.4 ± 0.594	321 ± 62.5	1000 ± 19
UGAGGUAGUAGGUUGUAUGGUU	638.1 ± 5.52	154.2 ± 0.983	1480 ± 96.8	700 ± 28	147 ± 8.05	80.2 ± 12.3	113.1 ± 0.177	434 ± 21.2	235 ± 17.9	269 ± 24.3	462 ± 23.2	61.6 ± 8.6	111 ± 7.91	1110 ± 31.5	56.6 ± 5.37	22.9 ± 1.58	260 ± 19.3	20.2 ± 0.297	1230 ± 64.3	1430 ± 254
CAGUGCAAUGAUGAAAGGGCAU	1680 ± 98.9	141 ± 12.5	1280 ± 58.5	702.4 ± 1.9	55.4 ± 5.87	43.9 ± 3.02	52.6 ± 1.44	1650 ± 53.9	219 ± 8.61	84.1 ± 10.6	194 ± 11.7	52.5 ± 18.4	735.5 ± 6.54	1100 ± 38.7	–	23.5 ± 3.87	78.9 ± 4.49	21.9 ± 0.262	873 ± 45.6	1404 ± 5.42
UAGCUUAUCAGACUGAUGUUGA	700 ± 28.6	22.3 ± 2.16	817.2 ± 6.26	126 ± 12.9	23.2 ± 6.02	21.9 ± 3.08	–	37.6 ± 9.28	34.7 ± 4.07	45.5 ± 1.42	–	–	126.9 ± 0.87	480 ± 21.9	–	–	–	20.9 ± 1.85	271 ± 62.1	865 ± 36.1
AGAGGUAGUAGGUUGCAUAGUU	1440 ± 72.2	153 ± 14.1	2080 ± 121	925 ± 29.4	96.6 ± 13.3	142.1 ± 1.25	71.81 ± 0.233	1780 ± 12.1	324.4 ± 0.806	351 ± 8.57	530 ± 30.3	50.4 ± 6.92	1990 ± 38.5	1507 ± 5.18	38.5 ± 2.51	26.3 ± 5.34	196 ± 13.5	21.7 ± 1.28	1270 ± 68.8	2241 ± 17.4
